# Kir21 inh – Kir2.1 (mouse) channel inhibition | 310,000 compounds, 0.85% hits | HEK293-Kir2.1, FluxOR thallium flux fluorescence; stronger effect = lower value | B-score at 10 µM | AID 1672;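 active = fluorescence ratio B-score at or below minus 3 SD of library scores, with starting-brightness B-score within 2 SD, cut at about -4.2 in these data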;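 also: channel flux triggered by added potassium and thallium sulfate stimulus; B-score of peak minus minimum fluorescence over baseline after thallium stimulus; more negative B-score means stronger Kir2.1 block with less thallium influx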
# ANO1 activ – activators or potentiators of mouse TMEM16A chloride channel; HEK293 TMEM16A/YFP-H148Q/I152L, iodide quench fluorescence; stronger effect = lower value; B-score at 10 µM; 340,000 compounds, 0.3% hits; AID 623877;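 active = fluorescence-ratio B-score plate-corrected deviation score at least 3 library SD below zero, with starting fluorescence score within 5 deviations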;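 also: channel opened by trigger with iodide after compound preincubation; score built on the fluorescence ratio of max minus min over baseline; more negative score means more quench and so TMEM16A activation or potentiation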
# Target sequence (Q8BHY3 whole entry, looked up): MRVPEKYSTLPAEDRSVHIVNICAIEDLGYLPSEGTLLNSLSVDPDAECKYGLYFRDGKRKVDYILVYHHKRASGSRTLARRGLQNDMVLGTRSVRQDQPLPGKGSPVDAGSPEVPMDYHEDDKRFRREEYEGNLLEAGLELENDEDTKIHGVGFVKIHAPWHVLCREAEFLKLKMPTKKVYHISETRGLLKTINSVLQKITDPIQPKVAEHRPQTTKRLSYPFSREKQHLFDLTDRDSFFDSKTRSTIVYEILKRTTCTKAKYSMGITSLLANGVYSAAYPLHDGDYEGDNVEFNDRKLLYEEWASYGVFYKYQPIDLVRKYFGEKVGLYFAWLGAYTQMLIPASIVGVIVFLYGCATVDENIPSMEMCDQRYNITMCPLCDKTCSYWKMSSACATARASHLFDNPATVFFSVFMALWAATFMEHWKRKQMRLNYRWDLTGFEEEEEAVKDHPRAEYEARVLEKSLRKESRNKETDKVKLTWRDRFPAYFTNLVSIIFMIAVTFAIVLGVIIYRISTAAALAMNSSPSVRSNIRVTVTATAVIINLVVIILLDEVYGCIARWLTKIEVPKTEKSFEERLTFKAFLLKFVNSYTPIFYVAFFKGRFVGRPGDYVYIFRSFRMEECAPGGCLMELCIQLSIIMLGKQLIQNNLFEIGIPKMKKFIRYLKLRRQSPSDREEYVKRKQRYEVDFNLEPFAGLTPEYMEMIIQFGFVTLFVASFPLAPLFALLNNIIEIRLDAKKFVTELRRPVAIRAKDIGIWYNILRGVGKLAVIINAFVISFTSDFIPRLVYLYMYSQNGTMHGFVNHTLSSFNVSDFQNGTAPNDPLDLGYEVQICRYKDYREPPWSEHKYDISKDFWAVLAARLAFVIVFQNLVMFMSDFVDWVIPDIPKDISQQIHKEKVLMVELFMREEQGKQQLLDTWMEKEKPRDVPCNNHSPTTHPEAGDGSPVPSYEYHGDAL
# CHT PAM – allosterically activates the human high affinity choline transporter; Q9GZV3; CHT-expressing cells, membrane potential dye, choline EC20; stronger effect = higher value; LV-AA mutant CHT in HEK293 cells; B-score at 10 µM; 310,000 compounds, 0.49% hits; AID 488977;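 active = initial fluorescence not abnormally high and integrated response B-score, plate-corrected, over 3 SD above library mean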
# TMEM16A inh – blocks the mouse calcium-activated chloride channel TMEM16A | normalized B-score (activity score, 25-100; higher = stronger inhibition) at 10 µM | 310,000 compounds, 1.2% hits | Q8BHY3 | AID 588511 | HEK293 TMEM16A/YFP iodide influx fluorescence, ionomycin;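 active = ratio plate-corrected score three or more library SD toward inhibition, starting fluorescence score within five deviations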;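 also: score derived from kinetic fluorescence span divided by baseline fluorescence per well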
# CHT inh – human CHT choline transport inhibition; B-score at 10 µM; Q9GZV3; 310,000 compounds, 0.86% hits; CHT-expressing cells, membrane potential dye, choline response; stronger effect = lower value;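 active = B-score over 3 SD under the library average, and starting fluorescence ratio not unusually high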;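 also: choline stimulus applied at its EC90 after an EC20 pre-addition; B-score computed on integrated fluorescence ratio after choline addition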
# Rce1 inh – yeast Ras-converting enzyme inhibition | Q03530 | yeast membranes, quenched prenylated peptide cleavage fluorescence | calls only | 290,000 compounds, 0.27% hits;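 active = fall in fluorescence gain of 50% or more versus controls, with final raw signal at or below 3038400; inconclusive = same 50% fall but final raw signal above 3038400; inactive = fall in fluorescence gain under 50%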
# Numbers stand for hits; – = inactive; ? = inconclusive; · = no result given; + = active, no number. Compounds with a hit are over-represented: about 3.2% of the library has one in this group of screens.
SMILES,Kir21 inh,ANO1 activ,CHT PAM,TMEM16A inh,CHT inh,Rce1 inh
O=C1NC(=S)NC(=O)C1c1ccccc1,·,–,·,·,·,·
COc1ccccc1CN1CCN(Cc2ccc(Cl)cc2)CC1,–,–,–,–,–,–
O=C(COc1ccc2ccc(=O)oc2c1)N1CCC(C(=O)O)(c2ccccc2)CC1,–,–,–,–,–,+
Cc1cc(=O)oc2cc(OCC(=O)N3CCN(C(C)c4ccccc4)CC3)c(Cl)cc12 (stereo not given),·,-42,·,·,·,·
CC1CCC(NCCc2ccc3c(c2)OCO3)CC1 (stereo not given),–,–,–,–,–,–
CN1CCN(CC#CCOc2ccc(Cl)cc2)CC1,–,–,–,–,–,–
CC1OC(OC2C=C3CCC4C(CCC5(C)C(c6ccc(=O)oc6)CCC45O)C3(C)CC2)C(O)C(OC2OC(CO)C(O)C(O)C2O)C1O (stereo not given),·,–,·,·,·,·
O=C(C(=O)N1CCOCC1)c1cn(CCCOc2ccccc2)c2ccccc12,–,–,–,–,–,–
CC1(C)C(=O)CCC2C1=CCC1C2CCC2(C)C(O)CCC12 (stereo not given),·,–,·,·,·,·
Cc1ccccc1CCNCc1ccc(Br)cc1,-9.6,–,–,–,–,–
CCCCc1ccc(NC2=NCCCS2)cc1,-4.9,–,–,–,–,–
O=C1CC23c4ccccc4N4C(=O)CC5OCC=C6CN1C2CC6C5C43 (stereo not given),·,–,·,·,·,·
CCCCNS(=O)(=O)c1ccc(OCC(=O)N2CCN(Cc3ccc4c(c3)OCO4)CC2)cc1,–,-4.7,–,–,–,–
Cc1ccc(C(=O)N2CC2C)cc1 (stereo not given),·,–,·,·,·,·
c1cc2c(cc1CCNC1C3CC4CC(C3)CC1C4)OCO2 (stereo not given),-4.5,–,–,–,–,–
O=C1NC(=O)C(Cc2ccccc2)(Cc2ccccc2)C(=O)N1,·,–,·,·,·,·
COc1ccc(CNCCc2cccc(F)c2)c2ccccc12,-18,·,–,–,-7.2,–
ClCCN(CCCl)c1ccc(-n2cnc3c(Cl)ncnc32)cc1,·,–,·,·,·,·
COC1C(OC(=O)c2ccc(C)[nH]2)C(O)C(Oc2ccc3c(O)c(NC(=O)c4ccc(O)c(CC=C(C)C)c4)c(=O)oc3c2Cl)OC1(C)C (stereo not given),·,–,–,100,–,·
CC(CN1CCOCC1)C(C#N)(c1ccccc1)c1ccccc1 (stereo not given),·,–,·,·,·,·
COc1cc(OC)c(OC)cc1CNCCc1cccc(F)c1,–,–,–,–,–,–
COC1CCC(OC2CC(C3(C)CCC4(CC(O)C(C)C(C(C)/C=C(\C)C(=O)C(C)CC(C)C(=O)O)O4)O3)OC3(OC(C4OC(O)(CO)C(C)CC4C)CC3C)C2C)OC1C (stereo not given),·,-4.8,·,·,·,·
COCCNC(=O)c1c(N)n(Cc2ccco2)c2nc3ccccc3nc12,–,–,–,–,–,–
COc1ccc(C(=O)C2CCCN(Cc3ccon3)C2)c(OC)c1 (stereo not given),–,–,–,–,–,–
Cn1ncnc2c(=O)n(C)c(=O)nc1-2,–,–,–,25,–,–
SMILES,Kir21 inh,ANO1 activ,CHT PAM,TMEM16A inh,CHT inh,Rce1 inh
O=C1NC(=S)NC(=O)C12C(c1ccccc1)NC(=S)NC2c1ccccc1 (stereo not given),–,–,–,–,–,–
CN1C(=O)c2ccccc2NC(=O)[C@]12O[C@@H]2c1ccccc1,–,–,–,–,–,+
CC(=O)c1cn(CCCOc2ccccc2)c2ccccc12,-4.6,–,–,–,–,–
C[N+](C)(C)CC#CCN1CCCC1=O,–,-7.9,–,–,–,–
Cc1ccc(CN2CCC3CCC(C3)C2)c(O)c1 (stereo not given),·,–,·,·,·,·
Cc1nccc2c1[nH]c1ccccc12,–,–,–,–,–,+
CCCCCCOc1ccc(CN2CCN(C)CC2)cc1,-4.8,–,–,–,–,–
C#C[C@]1(O)CCC2C3C(=O)C=C4C(Cl)=CCC[C@]4(C)C3CC[C@@]21C (stereo not given in full),·,–,·,·,·,·
CCN(CC)C(=O)c1ccc(NC(=O)c2cccc(S(=O)(=O)N3CCN(Cc4ccccc4)CC3)c2)cc1,–,–,–,25,–,–
COc1ccc(CN2CCCC(C(=O)c3ccc(Cl)cc3)C2)c(OC)c1 (stereo not given),-5.2,–,–,–,–,–
COc1ccc(CN2CCCC(C(=O)c3cccc(Cl)c3)C2)cc1 (stereo not given),-8.8,–,–,–,–,–
NC(Cc1ccc(O)cc1)C(=O)NN=Cc1ccc(N(CCCl)CCCl)cc1 (stereo not given),·,–,·,·,·,·
COc1ccc2c(c1)/C(=C/c1cnc[nH]1)C(=O)N2,–,–,8.8,–,–,–
CCC1(CC)C(=O)NC(=O)N(CCc2ccccn2)C1=O,·,–,·,·,·,·
CC1=C(O)C(=O)C=C2C1=CC=C1C2(C)CCC2(C)C3CC(C)(C(=O)O)CCC3(C)CCC12C (stereo not given),·,-10,·,·,·,·
Nc1ccc(-c2ccc(N)cc2)cc1,·,–,·,·,·,·
Cc1cccc(CN2CCN(Cc3ccc(Cl)cc3)CC2)c1,-12,–,–,–,–,–
CCCN(CC#CCOc1ccc(OC)cc1)CCC,–,-16,–,–,–,–
CCC1C2Cc3ccc(O)cc3C1(CC)CCN2C (stereo not given),·,–,·,·,·,·
CCc1nccc2c1[nH]c1ccccc12,–,–,–,–,–,?
O=C(Cn1ncc2c3ccccc3n(Cc3ccccc3F)c2c1=O)N1CCC2(CC1)OCCO2,–,-21,–,–,–,–
O=C(c1ccc(Cl)cc1)C1CCCN(Cc2ccc3ncccc3c2)C1 (stereo not given),–,–,–,25,–,–
Cc1ccc(C)c(-n2c(C)nc3ccccc3c2=O)c1,–,–,–,–,–,–
CCc1ccc(CNCCc2ccc(F)cc2)cc1,–,–,–,–,–,–
Cc1cc(NCCN)nc2ccccc12,–,–,11,–,–,–
CC/C(=C\C=C\[C@@H]1C=C[C@@H]2CCC[C@H]2[C@@H]1C(=O)c1ccc[nH]1)[C@@H]1O[C@@H]([C@@H](C)C(=O)O)CC[C@@H]1C,–,·,–,100,-5.5,–
Fc1ccc(CCNCc2ccc(Cl)c(Cl)c2)cc1,-6.2,–,–,–,–,–
COCCCn1c(N)c(C(=O)NCc2ccco2)c2nc3ccccc3nc21,–,–,–,–,–,+
CCN(CC)C(=O)c1ccc(NC(=O)c2cc(S(=O)(=O)N3CCCCCC3)ccc2OC)cc1,–,–,–,–,–,–
CCC1([N+](=O)[O-])COP(N)(=O)OC1 (stereo not given),·,–,·,·,·,·
